The values that follow come from PubChem BioAssay AID588475 (Sanford-Burnham Center for Chemical Genomics, 2011).

Out of some 350,000 compounds screened, about 2,100 (0.6%) were called active. The entries come from a sample that favours actives as a whole. Unmarked numbers belong to inactive results.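 How the source made its calls: active means inhibition of the ligand-induced calcium signal above about 50% at the single tested concentration (limit read from the data); inactive means the rest.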

A short description of the assay: antagonists of CRF-BP/CRF-R2 complex, primary screen, cell-based, HEK293, calcium dye fluorescence, uHTS (AID 588475). The settings on record: CRF-induced calcium fluorescence, at 11.8 µM, hits give high values.
`O=C(c1nnc(-c2ccc(Cl)cc2)o1)C1CCCC1`: the inhibition was 1.38%.
For `Cc1cccc(OC(C)C(=O)N2CCc3ccccc3C2)c1` (configuration not stated), the inhibition was 16.6%.
For `CC1C(=O)Nc2ccccc2N1C(=O)c1ccc(F)cc1F` (configuration not stated) the value was 16%; for `CCN(CC)C(=O)CSc1ncnc2c1cnn2-c1ccccc1`, 55.8% (active); for `O=C(CCCn1c(=O)c2sccc2n(CC(=O)NCC2CCCO2)c1=O)NCc1ccco1` (configuration not stated), -17.3%.
The value for `CCN(C(=O)CSc1ncnc2c1cnn2-c1ccccc1)C1CCS(=O)(=O)C1` (configuration not stated) was 4.09%; that for `CN(C)S(=O)(=O)c1ccc(C(=O)NCC(C)(C)N2CCOCC2)cc1` was 15.6%; that for `CC(=O)Nc1ccc(NC(=O)[C@@H](NC(=O)c2cccc(C)c2)C(C)C)cc1` was 4.4%.
`CC1CN/C(=C\C(=O)c2ccc(Br)cc2)C(=O)N1` (configuration not stated): the inhibition is 12.3%.
Consider `COc1ccc(N=C2C=CC(=O)O2)cc1`, for which the inhibition is 11.2%.
In the case of `CN(Cc1ccc(CNC[C@H]2O[C@@H](n3cnc4c(N)ncnc43)[C@H](O)[C@@H]2O)o1)S(C)(=O)=O`, the inhibition was 15.6%.
As to `Cc1cccc(NC(=O)c2nc(S(=O)(=O)Cc3ccccc3)ncc2Cl)c1`, the inhibition was 45.5%.
The value for `c1ccc(CCN2CN=C(Nc3nc4ccccc4o3)NC2)cc1` was 13.5%; that for `COc1ccccc1N(C)S(=O)(=O)c1ccc(Cl)c(C(=O)N2CCC(C(N)=O)CC2)c1` was 17.1%.
In the case of `CN1CCN(C(=O)c2cnn(-c3ccccc3)c2NC(=O)c2ccc([N+](=O)[O-])cc2)CC1`, the inhibition is 1.78%.
As for `COC(=O)C(CC(=O)Nc1cc(C)ccc1C)Nc1ccccc1OC` (configuration not stated), the inhibition is 70.2% (active).
In the case of `COCCn1c(C)cc(C(=O)CSc2nc3ccccc3c(=O)n2C(C)COC)c1C` (configuration not stated), the inhibition is 25.5%.
For `Clc1ccc(Cl)c(Oc2ccc(Oc3nc(Cl)ccc3Cl)cc2)n1`, the inhibition is 55.5% (active).
As to `Cc1cc(C)c2nc3nc(C)cc(C)c3c(N)c2c1`, the inhibition is 90.7% (active).
For `Cc1ccccc1N1CCN(Cc2nc(Cc3ccccc3F)no2)CC1`, the inhibition was 10.3%.
With `S=c1[nH]nc(-c2ccc(Cl)cc2)n1CC1CCCO1` (configuration not stated), the inhibition was 19%.
For `O=C(NC1CC1)C1CCCN(C(=O)NC2CCCCC2)C1` (configuration not stated) the value was 1.71%; for `Cc1nc(C)c2c(c1C(F)(F)F)-c1ccccc1C2(F)F`, -1.72%; for `COc1ccc(C2=NOC(Cn3nc(C(=O)NCc4ccc5c(c4)OCO5)cc3-c3ccccc3)C2)cc1` (configuration not stated), 1.87%.
For the molecule `CSc1nnc(NC(=O)c2nc(S(=O)(=O)Cc3ccc(C)cc3)ncc2Cl)s1`, the inhibition was 25.7%.
`COc1cc(C2C(C#N)=C(N)Oc3n[nH]c(-c4ccccn4)c32)cc(OC)c1OC` (configuration not stated): the inhibition is 52.2% (active).
Turning to `O[C@H]1CN(Cc2cccs2)[C@@H](c2ccc(Cl)cc2)C[C@@H]1n1cc(C2CC2)nn1`, the inhibition is -16.1%.
As for `CCn1nc(C)c(NC(=O)/C=C/c2ccc(OC)c(COc3ccc(Br)cc3)c2)c1C`, the inhibition was 30.8%.
With `O=C(CN1CCC(NC(=O)Nc2ccccc2)CC1)Nc1cccc([N+](=O)[O-])c1`, the inhibition is 13.2%.
`Cc1ccc(S(=O)(=O)c2c[nH]c3ccc(C)cc3c2=O)cc1`: the inhibition is -6.79%.
Turning to `Cc1nn(-c2ccccc2)c(Cl)c1/C=C/C(=O)c1ccc(O)cc1`, the inhibition is 57.7% (active).
As for `COc1ccc(OC)c(S(=O)(=O)Nc2c(C)nn(C)c2C)c1`, the inhibition was 6.33%.
As for `CCOc1ccc(NC(=O)Nc2cc(C)on2)cc1`, the inhibition was -27.8%.
For `O=C(NCCC1=CCCCC1)c1ccc(-n2cncn2)cc1` the value was -5.9%.
In the case of `Cc1ccc2nc(N3C(=O)C(O)=C(C(=O)c4ccco4)C3c3cccc(O)c3)sc2c1` (configuration not stated), the inhibition was 51.9% (active).
The value for `O=C(N[C@H]1C/C=C\C(c2ccc(F)cc2)N(Cc2ccccc2)C(=O)C1)OCC1c2ccccc2-c2ccccc21` (some centres not stated) was -13.4%.
Regarding `Cc1cccc(N2CCN(C(=O)c3cnn4c(C(F)F)cc(-c5ccccc5)nc34)CC2)c1C`, the inhibition is -11.8%.
As to `Cc1ccc(NC(=O)Cn2sc3ccccc3c2=O)cc1`, the inhibition is 3.99%.
As to `CCCCn1c(N)c(N(CC(C)C)C(=O)CN(C)S(=O)(=O)c2ccc(F)cc2)c(=O)[nH]c1=O`, the inhibition was -2.99%.
Consider `CCc1ccc(CN(C)C(C)C(=O)Nc2ccc(S(=O)(=O)N3CCCC3)cc2)cc1` (configuration not stated), for which the inhibition is -10.1%.
Consider `NC(=O)C1(N2CCCCC2)CCN(C2CC(=O)N(Cc3ccc(N4CCCC4=O)cc3)C2=O)CC1` (configuration not stated), for which the inhibition is -8.44%.
Take `O=C(CCC(=O)c1ccccc1)NCc1cccc(C(F)(F)F)c1`: the inhibition is -4.39%.
For `CN(C)CCN(C(=O)C1=COCCO1)c1nc2ccc(Cl)cc2s1` the value was -9.68%; for `O=C(O)c1cc([N+](=O)[O-])c(Nc2cccc3ccccc23)c([N+](=O)[O-])c1`, 42.1%.
For `O=C(c1[nH]ncc1-c1ccc(Cl)cc1)C1CO1` (configuration not stated) the value was 98.5% (active); for `COc1ccc(CCN2C(=O)C(C)=C(C)C2=O)cc1OC`, -6.13%.
With `O=C(/C(=N\O)n1cncn1)c1ccc(Br)cc1Br`, the inhibition was 14.7%.
Take `COc1ccc(CCN=C2SCC(=O)N2Cc2ccccc2)cc1OC`: the inhibition is 7.2%.
As for `O=C(O)CC/C(=C\c1cc2c(cc1Br)OCO2)c1nc2ccccc2s1`, the inhibition is 8.13%.
`O=C(CSc1nnc(CNC(=O)c2ccc(F)cc2)o1)Nc1ccc2c(c1)OCO2`: the inhibition was -5.95%.
Take `CC1=C(C(=O)N(C)C)C(c2ccccc2OC(F)F)NC(=O)N1` (configuration not stated): the inhibition is -0.09%.
For the molecule `CCOC(=O)CN1CCC(c2ccccc2)CC1`, the inhibition was -2.05%.
Consider `CC(=O)Oc1c(C(=O)c2nnc(C)o2)c(=O)n(Cc2ccccc2)c2ccccc12`, for which the inhibition is -18.6%.
`CN(CCC(=O)Nc1cc(S(=O)(=O)N(C)C)ccc1Cl)CC(=O)Nc1ccc(F)cc1`: the inhibition is -7.88%.
Take `Cc1ccc(C)c(NC(=O)COC(=O)CSc2ccccc2)c1`: the inhibition was 6.02%.
The value for `COc1cccc(NC(=S)NC(=O)c2c(Cl)c(C)nn2C)c1` was -4.16%.
The value for `O=C1CC2(CCCC2)C(=O)N1CN1CCN(S(=O)(=O)c2ccc(F)cc2F)CC1` was 6.17%; that for `O=C(Nc1ccc(S(=O)(=O)Nc2nccs2)cc1)c1cccc(S(=O)(=O)N2CCOCC2)c1` was -0.01%; that for `Cc1cc(NC(=O)CN2C(=O)NC(CC(C)C)C2=O)no1` (configuration not stated) was 56.2% (active).
With `COc1ccc(OC)c(CNC(=O)Cn2nc(C)c3c(C)n(-c4ccc(C)cc4)nc3c2=O)c1`, the inhibition was 9.58%.
As to `O=C1CCCCC1C(=O)c1ccccc1` (configuration not stated), the inhibition is 52.8% (active).
As to `Cc1ccc(OCc2nnc(NC(=O)OCC(C)C)s2)cc1`, the inhibition is -2.73%.
Turning to `O=C(Nc1ccc(S(=O)(=O)N2CCOCC2)cc1)c1ccc2ncsc2c1`, the inhibition was 1.25%.
As to `COc1ccc(C2(c3ccc(OC)cc3)NC(=O)N(CC(=O)Nc3cc(C)on3)C2=O)cc1`, the inhibition was -31.2%.
Take `O=C(OCC(=O)N1CCc2ccccc21)c1ccc([N+](=O)[O-])cc1`: the inhibition was -3.17%.
`O=C(CN1C(=O)CC(c2ccccc2)=Nc2ccccc21)NC1CCCCC1`: the inhibition is 3.75%.
Consider `Cc1ccccc1-c1cc(C(=O)NCc2cccs2)n(CC2CC(c3cccnc3)=NO2)n1` (configuration not stated), for which the inhibition was 9.77%.
For the molecule `O=C(CC1N=C2c3ccccc3N=C(SCc3ccccc3Cl)N2C1=O)NCc1ccco1` (configuration not stated), the inhibition is 89.4% (active).
For `CCc1nn(CC(=O)N2CCN(CC)CC2)c(=O)c2cccn12` the value was -5.15%; for `Cc1onc(-c2c(F)cccc2Cl)c1C(=O)N(C)CC(=O)Nc1cccc(F)c1`, 5.08%; for `Cc1cccc(C(=O)C(O)(c2ccccc2)C2CCCCC2=O)c1` (configuration not stated), -14%.
`CN(CCO)c1ccc(/C=N/Nc2nncc3ccccc23)cc1`: the inhibition is 13.7%.
With `COc1cccc(NC(=O)c2cc(S(=O)(=O)N3CCc4ccccc43)cn2C)c1`, the inhibition was 82.7% (active).
As to `CN(C(=O)c1cccc(NC(=O)Cc2ccc([N+](=O)[O-])cc2)c1)C1CCC1`, the inhibition is 10.4%.
With `O=C(Nc1c2c(nn1-c1ccccc1)CS(=O)(=O)C2)C1CCCC1`, the inhibition was 7.96%.
Turning to `OC(C#CCN1CCOCC1)(c1ccccc1)C1CCCCC1` (configuration not stated), the inhibition is -6%.
Turning to `CCOc1cc(/C=C(/C#N)c2ccc(Cl)cc2)cc(Cl)c1OCC(=O)O`, the inhibition was 57.4% (active).
Consider `CC(C)C(NS(=O)(=O)c1cccs1)C(=O)Nc1nc(C(C)(C)C)cs1` (configuration not stated), for which the inhibition was 7.44%.
Consider `COC(=O)Nc1ncc(CN2C(=O)c3ccccc3C2=O)s1`, for which the inhibition was -1.89%.
On to `CCOc1ccc(NC(=O)COc2ccc(C(=O)N3CCC(C(N)=O)CC3)cc2OC)cc1`, for which the inhibition is -31.7%.
For the molecule `COC(=O)c1ccc(OC(=O)c2nn(C)cc2Cl)c(OC)c1`, the inhibition is 90.2% (active).
With `O=S(=O)(NCc1ccc2c(c1)OCO2)c1cccc2nsnc12`, the inhibition was -14.6%.
The value for `O=C(N[C@@H]1C/C=C\C[C@@H](CC(=O)N(CCO)Cc2ccccc2)C(=O)N[C@H](Cc2ccccc2)COC1=O)OCC1c2ccccc2-c2ccccc21` was 1.02%.
The value for `CCCCn1c(N)c(N(CC(C)C)C(=O)c2cccc(S(=O)(=O)N3CCN(C(C)=O)CC3)c2)c(=O)[nH]c1=O` was 8.7%; that for `COc1ccc(-n2nnnc2SCC(=O)c2ccc(OC)c(OC)c2)cc1` was 51.1% (active).
`COc1ccccc1C1=CC(=O)CCC1`: the inhibition was 9.84%.
With `O=C(Nc1cc(-c2ccccc2)nn1-c1ccccc1F)c1ccc([N+](=O)[O-])cc1`, the inhibition was -5.97%.
As for `O=C(CCS(=O)(=O)c1ccc(Br)cc1)NCCc1ccc(Cl)cc1`, the inhibition is -3.71%.
With `CCOP(=O)(OCC)C(Nc1ccc([N+](=O)[O-])cc1)c1ccc(Cl)cc1` (configuration not stated), the inhibition was 40.7%.
Take `Cc1nn(-c2ccc([N+](=O)[O-])cc2)c(N)c1-c1ccccc1`: the inhibition is 51.6% (active).
For `COc1ccc(CCn2c(NN=C3CCCC3)nc3c2c(=O)[nH]c(=O)n3C)cc1` the value was -0.67%; for `Cc1cc(C)c(C#N)c(SCS(=O)c2ccc(C(C)(C)C)cc2)n1` (configuration not stated), 1.43%.
